Shown are actives, neighbours in structure and some others; about 5.3% of the full set was active somewhere.
PostGolgi ctrl – yeast control strain growth, post-Golgi counter-screen; efflux-deficient yeast background strain, growth absorbance A615, 16 h; inhibition, % at 10 µM; actives 5% (n = 98,000); AID 738
Measles CPE – protection of cells from measles virus | Measles virus-infected cells, CPE protection, absorbance | protection (pct of control), % at 4 µM | actives 1.5% (n = 140,000); in the data active = protection mostly above about 24%, no sharp cut-off; inactive = mostly below about 26%
MT1-MMP txn act – MT1-MMP promoter transcription activation | HT1080 MT1-MMP promoter luciferase reporter, luminescence, overnight; active compounds read high | activation factor at 10 µM | actives 0.16% (n = 86,000) | AID 750;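 active = activation factor of at least 2 for MT1-MMP transcription at 10 µM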
PostGolgi yeast – growth inhibition of a yeast mutant, post-Golgi transport screen. inhibition, % at 10 µM. AID 739. post-Golgi transport phenotypic cell assay. actives 0.9% (n = 98,000);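 note: yeast cells grown in 1536-well plates; yeast grown about 18 h at 30C before absorbance read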
* marks the source's active call; other numbers are inactive results. Cut-off read from the data, not from the text of the source, unless noted: active = inhibition above about 30%; inactive = the rest.

How did Clc1ccccc1OCc1nc(-c2ccccn2)no1 do in these assays?
PostGolgi ctrl: 14; Measles CPE: 2; PostGolgi yeast: 13

Results for COC(=O)c1ccc(C(NC(=O)OCc2ccccc2)/C(=C/[C@@H](C)C(=O)NCc2cc(F)cc(F)c2)c2cccnc2)cc1 (some centres not stated) ?
MT1-MMP txn act: 1.3

Results for Cc1ccc(NC(=O)c2ccc(CSc3nnc(C)s3)cc2)cc1 ?
PostGolgi ctrl: -3; Measles CPE: 7; PostGolgi yeast: -7

Results for Brc1csc(/C=N/Nc2nc3ccccc3s2)c1 ?
Measles CPE: 7

How did Cc1ccc(C(=O)Nc2ccccc2-c2ccccc2)o1 do in these assays?
PostGolgi ctrl: 35*; Measles CPE: 11; MT1-MMP txn act: 1.3; PostGolgi yeast: 6

How did Cc1sc(NC(=O)c2ccco2)c(C(c2cccnc2)N2CCN(C)CC2)c1C (configuration not stated) do in these assays?
PostGolgi ctrl: 15; Measles CPE: 2; MT1-MMP txn act: 1.1; PostGolgi yeast: -4

How did O=C(CN1CCN(c2ccccn2)CC1)N1c2ccccc2Sc2ccc(C(F)(F)F)cc21 do in these assays?
PostGolgi ctrl: 41*; Measles CPE: 12; MT1-MMP txn act: 1.2; PostGolgi yeast: 3

How did O=c1cc(CSc2nc(NCc3ccccc3)c3ccccc3n2)nc2ccc(Cl)cn12 do in these assays?
Measles CPE: 6

How did CCCCC1CCC(c2nc(-c3ccccn3)no2)CC1 (configuration not stated) do in these assays?
PostGolgi ctrl: 38*; Measles CPE: 3; MT1-MMP txn act: 0.9; PostGolgi yeast: -6

What do the screens show for `Cc1ccc(/C=C/C(O)=C2/C(=O)N(C)C3(C)CC2c2ccccc2O3)cc1` (configuration not stated)?
PostGolgi ctrl: 44*; Measles CPE: 26; PostGolgi yeast: 7

How did O=[N+]([O-])c1ccc(N/N=C\c2cccn2-c2ccccc2)nc1 do in these assays?
PostGolgi ctrl: 40*; Measles CPE: 32; PostGolgi yeast: 11

Results for O=C(Oc1c(Cl)cc(Cl)c2cccnc12)c1ccco1 ?
PostGolgi ctrl: 31*; Measles CPE: 10; MT1-MMP txn act: 1.2; PostGolgi yeast: 6

How did O=c1[nH]c2ccccc2cc1CN(c1ccccc1)S(=O)(=O)c1ccccc1 do in these assays?
Measles CPE: 7

How did COc1cccc(/C=N/NC(=O)c2nc(-c3ccccc3)cc(-c3ccccc3)n2)c1 do in these assays?
PostGolgi ctrl: 11; Measles CPE: 6; PostGolgi yeast: 0

Results for COC(=O)C1=CN(CC2CCCO2)C=C(C(=O)OC)C1c1ccccc1C(F)(F)F (configuration not stated) ?
PostGolgi ctrl: 11; Measles CPE: 6; MT1-MMP txn act: 1.4; PostGolgi yeast: -5

What do the screens show for `O=C(CSc1nn(-c2ccc(Cl)cc2)c(=S)s1)N1CCN(C(=O)c2ccco2)CC1`?
PostGolgi ctrl: 52*; Measles CPE: 1; MT1-MMP txn act: 1.1; PostGolgi yeast: -42

How did Cc1c(C(=O)N(C)Cc2ccccc2)oc2ccc(S(=O)(=O)N3CCCC3)cc12 do in these assays?
PostGolgi ctrl: 29; Measles CPE: 81*; MT1-MMP txn act: 1; PostGolgi yeast: 1

How did O=C(NNc1nc(-c2ccccc2)c2cc(Br)ccc2n1)c1ccc(S(=O)(=O)N2CCOCC2)cc1 do in these assays?
Measles CPE: 10

How did c1ccc(N2CCN(c3ncnc4c3oc3ccccc34)CC2)cc1 do in these assays?
PostGolgi ctrl: 35*; Measles CPE: 3; MT1-MMP txn act: 1; PostGolgi yeast: -1

What do the screens show for `COc1ccc(NC(=O)N2CCN(c3nc(-c4cccc(OC)c4)cs3)CC2)cc1`?
PostGolgi ctrl: 41*; Measles CPE: 3; MT1-MMP txn act: 0.9; PostGolgi yeast: -17

Results for CCn1c(SCC(=O)NCc2ccccc2)nc2c(c1=O)SC(C)C2 (configuration not stated) ?
PostGolgi ctrl: 28; Measles CPE: 21; PostGolgi yeast: 0

Results for CCCC(=O)Nc1cc(-c2nn(C)c(=O)c3ccccc23)ccc1N1CCCCC1 ?
MT1-MMP txn act: 1

How did CC(=O)N1CC2(CC2)CC1c1ccccc1 (configuration not stated) do in these assays?
MT1-MMP txn act: 1.1

Results for O=C(O)CC(=O)Nc1cc(Cl)ccc1O ?
PostGolgi ctrl: 8; Measles CPE: 7; MT1-MMP txn act: 1.1; PostGolgi yeast: 16

Results for CC1(C)CC(=NOC(=O)c2ccccc2)CC(C)(C)N1O ?
Measles CPE: 26

How did CC1=CC(C)(C)N(S(=O)(=O)c2ccc(F)cc2)c2ccc(C)cc21 do in these assays?
PostGolgi ctrl: 29; Measles CPE: 19; MT1-MMP txn act: 0.5; PostGolgi yeast: -8

Results for CC1=C(C(=O)Nc2ccccc2)C(c2ccncc2)C(C#N)=C(SCC(=O)NC(C)C)N1 (configuration not stated) ?
PostGolgi ctrl: 0; Measles CPE: 6; MT1-MMP txn act: 1; PostGolgi yeast: 3

What do the screens show for `Cc1cccc(C(=O)CC(=O)c2cc(Cl)ccc2O)c1`?
PostGolgi ctrl: 64*; Measles CPE: 0; MT1-MMP txn act: 0.9; PostGolgi yeast: 50*

How did CCNC(=O)n1nccc1C(C)Oc1cccc(C(F)(F)F)c1 (configuration not stated) do in these assays?
PostGolgi ctrl: 35*; Measles CPE: 20; PostGolgi yeast: -5

Results for N#C/C(=C\c1c(N2CCOCC2)nc2ccccn2c1=O)S(=O)(=O)c1ccccc1 ?
PostGolgi ctrl: 4; Measles CPE: 27*; MT1-MMP txn act: 1.2; PostGolgi yeast: -1

What do the screens show for `COc1ccc(OC)c(NC(=O)CSc2ccc3ccccc3c2)c1`?
PostGolgi ctrl: 40*; Measles CPE: 8; MT1-MMP txn act: 1; PostGolgi yeast: 19

Results for CC/C(C)=N/Nc1cccc([N+](=O)[O-])c1 ?
Measles CPE: 11

How did O=C(COc1ccccc1-c1ccccc1)N/N=C/c1cccc2ccccc12 do in these assays?
PostGolgi ctrl: 20; Measles CPE: 0; PostGolgi yeast: 2

How did CCCCN(C(=O)NC(=O)Nc1ccccc1OC)S(C)(=O)=O do in these assays?
PostGolgi ctrl: 10; Measles CPE: 28*; MT1-MMP txn act: 1.1; PostGolgi yeast: 2

What do the screens show for `c1ccc2c(c1)oc1c(NCCN3CCOCC3)ncnc12`?
PostGolgi ctrl: 8; Measles CPE: 27; MT1-MMP txn act: 1.1; PostGolgi yeast: -5

What do the screens show for `CS(=O)(=O)N(Cc1ccccc1)c1ccc(C(=O)NCc2ccccc2)cc1`?
PostGolgi ctrl: 14; Measles CPE: 44*; MT1-MMP txn act: 1.3; PostGolgi yeast: -1

Results for O=C(/C=C/c1cccs1)N1CCN(Cc2ccc3c(c2)OCO3)CC1 ?
Measles CPE: 3

Results for COC(=O)c1c(C)oc2c1cc(NS(=O)(=O)c1cccs1)c1ccccc12 ?
PostGolgi ctrl: 38*; Measles CPE: 2; MT1-MMP txn act: 1.6; PostGolgi yeast: 0

Results for COc1cc(/C=C/C(=O)O)cc(S(=O)(=O)Nc2cccc(SC)c2)c1OC ?
Measles CPE: 6

Bioassay records as filed in PubChem.
